This is one part of the list. A number with no mark means an inactive call. The source made the active and inactive calls. Rule as the data show it: active = activation above about 12%; inactive = the rest. Non-standard residues stand in square brackets, D forms with d. Residues, ends and D or L forms follow the SMILES beside them. ξ: configuration not given here. ξM = CSCCC(N)C(=O)O

Here are results for 32 molecules from PubChem BioAssay AID1523 (The Scripps Research Institute Molecular Screening Center, 2009).

In the assay the target is Sphingosine 1-phosphate receptor 4 (Homo sapiens) (UniProt O95977). Description: S1P4 receptor agonists, retest, confirmation, cell-based, high throughput (AID 1523).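 Also: 0% = vehicle and 100% = full reference agonist response.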 The following applies: S1P4 agonist cell-based reporter assay; at 4.98 µM; stronger effect = higher value. (In general: Reporter assays use an easily measured gene product as a stand-in for the process of interest.)
Sphingosine 1-phosphate receptor 4 (Homo sapiens), sequence (O95977 whole entry, looked up): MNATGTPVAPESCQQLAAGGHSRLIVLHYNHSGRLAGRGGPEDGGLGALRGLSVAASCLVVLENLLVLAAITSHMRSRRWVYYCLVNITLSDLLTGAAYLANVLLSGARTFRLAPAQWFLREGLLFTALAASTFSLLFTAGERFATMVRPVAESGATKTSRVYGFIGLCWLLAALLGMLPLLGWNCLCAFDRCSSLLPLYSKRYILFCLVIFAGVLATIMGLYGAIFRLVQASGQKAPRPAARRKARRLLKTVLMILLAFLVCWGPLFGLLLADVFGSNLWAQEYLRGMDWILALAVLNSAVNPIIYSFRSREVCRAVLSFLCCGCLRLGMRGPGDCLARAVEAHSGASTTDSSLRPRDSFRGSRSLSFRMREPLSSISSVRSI
As to `Cc1noc(C)c1COC(=O)COc1ccc(-c2ccccc2)cc1`, the activation was -2.48%.

`O=C(COC(=O)c1cc([N+](=O)[O-])ccc1NCc1ccccc1)NC1CCCCC1`: the activation is -2.43%.

As for `Cc1cc(C)nc(N(C#N)CC(=O)Nc2ccccc2)n1`, the activation is -0.69%.

As for `COC(=O)CNC(=O)C(CCSC)NC(C)=O` (configuration not stated) (Ac-[ξM]-Gly-OMe), the activation is -1.87%.

For `O=C(CSc1nncn1-c1cccnc1)N1CCOCC1`, the activation is -1.73%.

`CC(C)C(c1nnnn1C(C)(C)C)N1CCN(Cc2cccnc2)CC1` (configuration not stated): the activation is -2.62%.

As to `C=CCn1c(SCn2nnc3ccccc3c2=O)nnc1-c1ccc(Cl)cc1`, the activation is -1.29%.

For the molecule `CC(=O)Nc1ccc(SCC(=O)Nc2ccccc2Oc2ccccc2)cc1`, the activation is -3.24%.

On to `CCn1c(CNC(=O)c2ccc(OC)c(OC)c2)nnc1SCC(=O)Nc1ccccc1`, for which the activation is -2.38%.

For `O=C(CSc1nnc(Nc2ccccc2)s1)Nc1cccnc1Cl`, the activation was -0.71%.

For the molecule `Cc1cc(NC(=O)c2cc(-c3cccs3)on2)nn1Cc1ccc(Cl)cc1`, the activation was -0.63%.

In the case of `COc1ccc(C2CC(c3cccs3)=NN2c2ccc(F)cc2)cc1OC` (configuration not stated), the activation is 10.7%.

Consider `COc1ccccc1CNC(=O)CNC(=O)c1cn(-c2ccccc2OC)c(=O)c2ccccc12`, for which the activation is -1.82%.

In the case of `O=[N+]([O-])c1cccc(Nc2c3ccccc3nc3ccccc23)c1`, the activation was 6.3%.

On to `CCOc1ccc(-c2nnc(-c3ccco3)o2)cc1`, for which the activation was -1%.

Take `CSc1sc(C(=O)NNC(=O)c2ccc(Cl)cc2)c2c1C=CCC2`: the activation is -2.13%.

Regarding `CNC(=O)c1[nH]cnc1C(=O)N[C@@H](CC(C)C)C(=O)OCc1ccccc1`, the activation was 48% (active).

Regarding `O=C(CSc1ccc(-c2ccc(F)cc2)nn1)Nc1ccc2c(c1)OCCO2`, the activation is -1.49%.

On to `N/C(=N\OC(=O)Cc1ccc([N+](=O)[O-])cc1)c1ccccn1`, for which the activation was -3.04%.

As for `CC(=O)Nc1ccccc1NC(=O)c1cc(C)cc(C)c1`, the activation was -2.02%.

Regarding `COC(=O)[C@@H]1CC[C@H](C)[C@@H](c2ccc(C)cc2)N1C(=O)c1ccc(/C=N/O[C@H](C)c2cn([C@@H]3COC[C@H]3O)nn2)cc1`, the activation is -1.25%.

Consider `COc1ccc(-n2c(C)cc(C(=O)CN3C(=O)NC4(CCc5ccccc54)C3=O)c2C)cc1` (configuration not stated), for which the activation is -1.26%.

As for `O=C(COC(=O)Cc1ccc(F)cc1)Nc1cc(S(=O)(=O)N2CCOCC2)ccc1N1CCCC1`, the activation is -0.73%.

Turning to `CC(Oc1ccc(Br)cc1Br)C(=O)NC1CCCC1` (configuration not stated), the activation is -1.69%.

`COc1ccc(C2CC(c3cccs3)=NN2c2ccccc2)cc1` (configuration not stated): the activation is 23.1% (active).

Consider `Cc1ccc(NC(=O)Nc2ccccc2)c(Br)c1`, for which the activation was -1.05%.

Consider `CC1CCCC(NC(=O)COC(=O)[C@@H]2CC(O)CN2S(=O)(=O)c2ccc3c(c2)OCCO3)C1C` (some centres not stated), for which the activation was -1.06%.

Regarding `Cc1cc(C)c(C#N)c(SCC(=O)NN2CC(=O)N(c3ccccc3F)CC2=O)n1`, the activation was -0.87%.

In the case of `COc1ccc(N2C(=O)C(Cc3ccccc3)NC2=S)cc1` (configuration not stated), the activation is -1.44%.

Take `CCC(=O)/C(=C(/O)c1ccccc1)c1nc2ccccc2[nH]1`: the activation was -1.45%.

Consider `CCC(C)NC(=O)C1c2ccccc2Oc2ccccc21` (configuration not stated), for which the activation is 0.12%.

For `CCCCCNC(=O)c1cccnc1SCC(=O)Nc1ccccc1OC`, the activation was -2.09%.
